# EPAC2 ant val: validation of human EPAC2 antagonists. 16,000 compounds, 1.7% hits. EPAC2 Rap1B BODIPY-GDP exchange, fluorescence. Potency, µM (highest dose often 112 µM), usual class: inhibitors; also: nearly all actives have a fitted effect of over 40% in size
#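 Normalized against a 6.5 mM cAMP agonist control, compounds were tested on 100 nM EPAC2 exchanging Rap1B-bound BODIPY-GDP (250 nM) for 50 uM GDP. Fluorescence drop (ex 480, em 540 nm) was tracked at room temperature over 30 min at 5-min intervals.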
# EPAC1 agonist: validation of human EPAC1 agonists; O95398; EPAC1 Rap1b BODIPY-GDP exchange, fluorescence; Potency, µM, usual class: activators; 16,000 compounds, 1% hits; AID 1645883; also: nearly all actives have a fitted effect of over 70% in size
# A number is an active result; i = inactive; ? = inconclusive; ! = not confirmed by another sample; [ ] = another dose, or the depositor's remark. Only some compounds are listed: those with a hit (about 3.1% of all), similar ones and a draw of the others. Calls follow the shape of the dose curve; as a rule, active = well fitted curve in the direction sought with a large enough effect; inconclusive = small, poorly fitted or top-dose-only effect, or another doubt; inactive = no such curve, though single readings can be large; an effect the other way counts as inactive or inconclusive.
SMILES,EPAC2 ant val,EPAC1 agonist
N[C@@H](CCl)C(=O)O,i,i
CC1=NCCc2c1[nH]c1cc(O)ccc21,i,79µM
CC(C)(C)CC(C)(C)c1ccc(O)cc1,56µM,i
CCOC(=O)/C=C(C)/C=C/C[C@@H](C)CCCC(C)C,i,i
CCCCCCC(C)(C)c1ccc([C@@H]2C[C@H](O)CC[C@@H]2CCCO)c(O)c1,28µM,i
CN(C)[C@H](Cc1ccccc1)c1ccccc1,i,i
O=C1C(I)=CC(=C(c2cc(I)c(O)c(I)c2)c2ccccc2C(=O)O)C=C1I,45µM!,i
[S]=[Sb](=[S])[S][Sb](=[S])=[S],i,i
NC(=O)[C@H](Cc1ccccc1)NC(=O)[C@H](Cc1c[nH]c2ccccc12)NC(=O)[C@@H]1CCCN1C(=O)[C@@H](N)Cc1ccc(O)cc1,i[11.4 µM],i
C[C@@H](N)C(=O)c1ccccc1,i,i
O=C(C[C@@H]1NCCC[C@H]1O)Cn1cnc2cc(Br)c(Cl)cc2c1=O,i,i
O=C1CS[C@@H](c2ccccc2Cl)c2cc(Cl)ccc2N1,32µM,i
O=C1Nc2ccc(Cl)cc2C(c2ccccc2)=NC1O (stereo unspecified),?,i
COc1ccc2c3c([nH]c2c1)C(C)=NCC3,i,?
CCOC(=O)[C@]12Cc3cc(OC)c(OC)cc3[C@H]1N(Cc1ccccc1)C(=O)c1ccccc12,i,i
CCCCCC1C(=O)O[C@H](C)[C@@H](NC(=O)c2cccc(NC=O)c2O)C(=O)OC(C)C1OC(=O)CC(C)C (stereo partly specified),56µM,i
CCC(=O)O[C@](Cc1ccccc1)(c1ccccc1)[C@H](C)CN(C)C,i,i
NCCc1ccc(O)cc1,i,i
CN[C@]1(c2ccccc2Cl)CCCCC1=O,i,i
CCOP(=S)(OCC)SCn1c(=O)oc2cc(Cl)ccc21,32µM,i
CC[C@@]1(O)CC(O)c2c(cc3c(c2O)C(=O)c2c(O)ccc(O)c2C3=O)C1C(=O)OC (stereo partly specified),i,112µM
CCCn1c(C)c(C(=O)c2cccc3ccccc23)c2ccccc21,20µM,i
N#C/C(=C\c1ccc(O)c(O)c1)C(N)=S,?,i
O=C1C[C@@H]2OCC=C3CN4CC[C@]56c7ccccc7N1[C@H]5[C@H]2[C@H]3C[C@H]46,i,i
Oc1cc(Cl)ccc1Oc1ccc(Cl)cc1Cl,11µM!,?
SMILES,EPAC2 ant val,EPAC1 agonist
CC(C)=CCN1CC[C@@]2(C)c3cc(O)ccc3C[C@@H]1[C@@H]2C,i,i
CC(C)=CCN1CC[C@]2(C)c3cc(O)ccc3C[C@H]1[C@H]2C,i,i
CCC(C)(C)c1ccc(O)cc1,i,i
C[C@@H]1[C@@H]2Cc3ccc(O)cc3[C@@]1(C)CCN2CCc1ccccc1,i,i
CN(C)CCCCCCN(C)C (tested in a mixture with another compound),i,i
C#CCN1C(C)=C(C(=O)CCO)[C@@H](c2cccc(-n3oo3)c2)C(C(=O)OC)=C1C,20µM,?
CC(C)CCC(=O)O[C@H]1CC[C@H]2[C@@H]3CCC4=CC(=O)CC[C@]4(C)[C@H]3CC[C@]12C,i,i
CC(=O)O[C@H]1C[C@H](O[C@H]2[C@@H](O)C[C@H](O[C@H]3[C@@H](O)C[C@H](OC4CC[C@@]5(C)C(CC[C@@H]6[C@@H]5CC[C@]5(C)[C@@H](C7=CC(=O)OC7)[C@@H](O)C[C@]65O)C4)O[C@@H]3C)O[C@@H]2C)O[C@H](C)[C@H]1O[C@@H]1O[C@H](CO)[C@@H](O)[C@H](O)[C@H]1O (stereo partly specified),i,i
CCCCCC[C@H]1C(=O)O[C@H](C)[C@H](NC(=O)c2cccc(NC=O)c2O)C(=O)O[C@@H](C)[C@@H]1OC(=O)CC(C)C,45µM,i
CCCCCCCCCCCCCCCC[N+](C)(C)C,40µM!,i
C[C@H]1CC[C@]2(NC1)O[C@H]1C[C@H]3[C@@H]4CC[C@H]5C[C@@H](O[C@@H]6O[C@H](CO)[C@H](O[C@@H]7O[C@H](CO)[C@@H](O)[C@H](O[C@@H]8OC[C@@H](O)[C@H](O)[C@H]8O)[C@H]7O[C@@H]7O[C@H](CO)[C@@H](O)[C@H](O)[C@H]7O)[C@H](O)[C@H]6O)CC[C@]5(C)[C@H]4CC[C@]3(C)[C@H]1[C@@H]2C,i,i
C[C@]12CC[C@H]3[C@@H](CCC4=CC(=O)CC[C@@]43C)[C@@H]1CC[C@@H]2OC(=O)CCc1ccccc1,i,i
CN1CC[C@]23c4c5ccc(O)c4O[C@H]2[C@@H](O)CC[C@H]3[C@H]1C5,i,i
O=C1OC2(c3cc(Br)c(O)cc3Oc3c2cc(Br)c(O)[c]3[Hg])c2ccccc21 (stereo unspecified),i,40µM!
Nc1ccccc1C(=O)O,i,i
COc1cc2c(cc1-c1cc3cc4ccoc4cc3oc1=O)OCO2,1.3µM,i
CC(=O)[C@@]1(O)CC[C@H]2[C@@H]3CCC4=CC(=O)CC[C@]4(C)C3(F)[C@@H](O)C[C@@]21C (stereo partly specified),i,i

# Bioassay records from PubChem.
